# Test results: the supplement of paper PMC6555819
# What was measured:
# Assay in all cases: PBM binding z-score (relative to random genomic background probes); higher = stronger binding; sequences stand for … in GC…GCGATTGACAGCGTAGAATGAAGG
# [1] = tested on: FXR:RXRa (NR concentration 270 nM, RXRa partner concentration 90 nM)
# How it was run: (§1)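 Custom Agilent 4×180K protein-binding microarrays carried double-stranded probes. Their 34-nt variable regions held direct-repeat seeds, single-nucleotide variants, half-site ablations and random human genomic background sequences. Arrays were incubated 1 h with ligand-free nuclear receptor dimers in PBS pH 7.4, 2% milk, 0.02% Triton X-100, 1 mM DTT, 0.2 mg/mL BSA and 0.4 mg/ml salmon testes DNA. Antibodies against each partner (one per run) detected binding, and scanned fluorescence was regression-normalized. Binding z-scores use random background probes as reference.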
# [2] = tested on: LXRa:RXRa (NR concentration 270 nM, RXRa partner concentration 90 nM)
# How it was run: as §1
# [3] = tested on: LXRa homodimer (NR concentration 270 nM)
# How it was run: as §1
# [4] = tested on: LXRb:RXRa (NR concentration 270 nM, RXRa partner concentration 90 nM)
# How it was run: as §1
# [5] = tested on: LXRb homodimer (NR concentration 270 nM)
# How it was run: as §1
# [6] = tested on: PPARa:RXRa (NR concentration 270 nM, RXRa partner concentration 90 nM)
# How it was run: as §1
# [7] = tested on: PPARg:RXRa (NR concentration 180 nM, RXRa partner concentration 90 nM)
# How it was run: as §1
# [8] = tested on: PPARg:RXRa 270nM:90nM, anti-RXR (NR concentration 270 nM, RXRa partner concentration 90 nM)
# How it was run: as §1
# [9] = tested on: PPARg:RXRa 30nM:10nM, anti-RXR (NR concentration 30 nM, RXRa partner concentration 10 nM)
# How it was run: as §1
# [10] = tested on: PPARg:RXRa 90nM:30nM, anti-RXR (NR concentration 90 nM, RXRa partner concentration 30 nM)
# How it was run: as §1
# [11] = tested on: PPARg:RXRa DBDmut IVT, anti-RXR (DBD mutation: RXRa K156A/R161A, NR concentration 270 nM, RXRa partner concentration 90 nM)
# How it was run: as §1
# [12] = tested on: PPARg:RXRa IVT, anti-PPARg (NR concentration 270 nM, RXRa partner concentration 90 nM)
# How it was run: as §1
# [13] = tested on: PPARg DBDmut:RXRa IVT, anti-PPARg (DBD mutation: PPARg1 K132A/R137A, NR concentration 270 nM, RXRa partner concentration 90 nM)
# How it was run: as §1
# [14] = tested on: PPARg DBDmut IVT, anti-PPARg (DBD mutation: PPARg1 K132A/R137A, NR concentration 270 nM)
# How it was run: as §1
# [15] = tested on: PPARg homodimer (NR concentration 180 nM)
# How it was run: as §1
# [16] = tested on: PXR:RXRa (NR concentration 270 nM, RXRa partner concentration 90 nM)
# How it was run: as §1
# [17] = tested on: PXR homodimer (NR concentration 270 nM)
# How it was run: as §1
# [18] = tested on: RARa:RXR (NR concentration 270 nM, RXRa partner concentration 90 nM)
# How it was run: as §1
# [19] = tested on: RARa homodimer (NR concentration 270 nM)
# How it was run: as §1
# [20] = tested on: RARb:RXRa (NR concentration 270 nM, RXRa partner concentration 90 nM)
# How it was run: as §1
Sequence,PBM binding z-score [1],PBM binding z-score [2],PBM binding z-score [3],PBM binding z-score [4],PBM binding z-score [5],PBM binding z-score [6],PBM binding z-score [7],PBM binding z-score [8],PBM binding z-score [9],PBM binding z-score [10],PBM binding z-score [11],PBM binding z-score [12],PBM binding z-score [13],PBM binding z-score [14],PBM binding z-score [15],PBM binding z-score [16],PBM binding z-score [17],PBM binding z-score [18],PBM binding z-score [19],PBM binding z-score [20]
TCGAGTTGGTCAAAGGTCACACACTCGAAATGCG,5.98,5.57,3.08,5.33,0.74,6.37,10.4,9.4,8.64,11.3,1.75,5.88,1.98,1.49,8.37,6.29,1.41,7.61,4,4.9
ATCTCTAGGTAAAGTTCAGTGAAAGATCGATAGA,1.38,2.08,1.69,1.3,0.964,2.35,3.26,4.38,2.33,3.93,2.6,2.6,1.37,0.916,1.68,2.11,1.93,1.86,1.27,2.86
ATACCAAGGTGATCGTGAGGTCGTTGTTACTAAC,1.57,1.11,0.763,1.32,0.361,1.47,0.364,0.56,-0.301,0.535,0.34,1.36,0.414,0.123,1.05,2.84,1.29,2.11,0.23,1.3
TAGCCTAGGTCATGGGCCAGTAAACCACGCGAAC,4.54,3.68,0.175,2.43,-0.182,4.46,3.46,3.97,1.13,2.88,1.71,3.46,0.0624,0.0351,1.25,1.83,-0.321,2.72,-0.171,3.98
TCATATAGTTAAACAGGTGAAAGTCCGTAAGTTA,1.06,1.1,0.478,1.1,0.356,1.7,1.25,2.68,4.38,3.42,2.65,1.54,1.36,1.6,1.34,0.848,0.543,1.2,1.91,0.698
GTACCAAGGTGAATAGGTCTTTGATGAGTAGGCG,0.444,0.341,-0.168,0.148,-0.363,1.23,0.96,1.11,0.335,0.823,2.18,2.5,0.818,0.145,0.986,0.0831,0.119,0.721,0.436,1.36
CATAGCAGGCCAATCTGGGTCACTCAAGGCTTGA,0.72,1.46,-0.00669,0.604,0.0178,3.01,2.72,2.73,0.652,2.05,4.39,5.66,-0.292,-0.125,0.261,1.03,-0.436,1.25,-0.301,1.65
CGAACTAGGTCATAACAGGACAGTGAAGGATGAT,3.19,4.15,0.43,1.95,0.0725,4.26,6.94,6.14,3.52,5.3,7.75,8.05,5.21,4.58,2.38,2.04,0.386,2.3,0.47,3.38
GCTCGGAGGACAAGGTCAGAGTTTTGTCCGTAGA,1.98,1.71,-0.00501,1.56,-0.35,2.42,0.985,1.89,-0.291,0.859,0.207,0.996,-0.873,-1.18,0.43,1.95,0.373,2.23,-0.47,3.46
TAGCCTAGGTCAGATCGGGCCACTATACGCTATA,2.45,1.34,-0.308,0.919,-0.028,1.65,0.925,0.87,-0.128,0.49,0.727,1.46,-0.3,-0.905,0.204,1.73,-0.326,1.39,-0.348,3.01
CCAGACAGGTTAAAGGTAACTCAGTCTGGTACGC,1.95,1.84,0.195,1.63,-0.137,3.7,4.55,4.78,3.23,5.29,0.728,1.86,-0.35,-0.757,1.24,2.15,-0.196,3.52,0.287,1.69
CGAACTACGTCATTGACAGGACAGTGAATAGTAA,-0.386,-0.38,-0.195,-0.327,-0.182,-0.47,0.307,-0.251,-0.294,-0.164,-0.246,-0.155,0.611,0.69,0.0858,-0.217,0.0481,-0.22,0.592,-0.0589
ACTAGCAGGCCAAGGTTGGGTCACTCAAACAAAG,-0.0834,-0.151,-0.416,0.203,-1.03,1.39,0.643,1.19,-0.515,0.491,0.282,0.868,-0.95,-1.46,0.597,0.524,-0.493,1.24,-0.93,1.69
CGAACTAGATCAAGGACAGTGAATCTCCGCACGC,-0.0387,-0.559,-0.0881,-0.756,-0.00382,-0.388,0.599,-0.0723,-0.423,-0.36,1.97,0.649,-0.11,-0.153,0.0368,-0.495,-0.0304,-0.24,0.262,0.0814
